The whole screen tested about 77,000 compounds, of which about 4,600 (6%) were called active. Inconclusive results (about 1%) are left out. The entries come from a sample that favours actives as a whole. Unmarked numbers belong to inactive results.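 Rule for the calls: active = mean inhibition above about 93%, with at least 55% of replicates each passing it (limit read from the data, passing the limit was not always enough); inconclusive = only one of those two conditions holds; inactive = neither condition holds.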

One may read the inhibition as the drop in the measured response relative to a control, in per cent.

A short description of the assay: T. cruzi intracellular proliferation inhibitors, primary screen, cell-based, beta-gal Tulahuen parasites, NIH3T3 host, luminescence (AID 624255). Particulars: T. cruzi beta-gal in NIH3T3, GalScreen luminescence, 90 h; at 8.34 µM; active compounds read high.
Take `CNC(=O)C[C@@H]1CC[C@H]2[C@@H](COc3ccc(NC(=O)NCc4ccccc4)cc3C(=O)N2C)O1`: the inhibition was -25%.

As to `CNC[C@@H]1Oc2cc(C#CC3CCCC3)ccc2S(=O)(=O)N([C@@H](C)CO)C[C@@H]1C`, the inhibition is 61%.

Consider `CC(=O)N1[C@H](CNC(=O)C2CC2)[C@@H](c2ccc(-c3cccc(F)c3)cc2)[C@@H]1CO`, for which the inhibition was 98.8% (active).

For `CN1C(=O)c2cc(NC(=O)c3cnccn3)ccc2OC[C@@H]2O[C@H](CC(=O)N[C@@H]3CCN(Cc4ccccc4)C3)CC[C@@H]21`, the inhibition is 105% (active).

For the compound `COc1ccccc1S(=O)(=O)N1CC[C@@H]2[C@H]1c1cc(-c3ccccc3)ccc1N[C@@H]2CO`, the inhibition was 71.9%.

For the compound `O=C(CN1CCOCC1)N1CCCCN2[C@H](CO)[C@H](c3ccc(Br)cc3)[C@H]2C1`, the inhibition was 36%.

`COc1ccccc1S(=O)(=O)N[C@@H]1CC[C@H](CC(=O)N2CCOCC2)O[C@@H]1CO`: the inhibition was 16.9%.

Turning to `O=C(c1cnccn1)N1CC[C@@H]2[C@H](CO)Nc3ccc(-c4cccc(F)c4)cc3[C@@H]21`, the inhibition is 109% (active).

Regarding `O=C(Nc1ccc(Cl)cc1)N1C[C@@H]2[C@H](c3ccccc31)[C@@H](CO)N2C(=O)c1cccnc1`, the inhibition was -10.9%.

On to `C[C@@H]1CN([C@H](C)CO)S(=O)(=O)c2ccc(C#CCC3CCCC3)cc2O[C@H]1CN(C)C(=O)CC1CC1`, for which the inhibition was 119% (active).

For `Cc1cccc(-c2ccc([C@H]3[C@H](CO)N4CCCCN(S(=O)(=O)c5cn(C)cn5)C[C@@H]34)cc2)c1`, the inhibition was 41.5%.

Turning to `CCC(=O)N(C)C[C@H]1Oc2ncc(-c3ccc(C#N)cc3)cc2C(=O)N([C@@H](C)CO)C[C@H]1C`, the inhibition was 51.9%.

Consider `CC(C)NC(=O)N1CCCCN2[C@@H](CO)[C@@H](c3ccc(C#Cc4ccccc4)cc3)[C@@H]2C1`, for which the inhibition was 80.4%.

`CN(C)C(=O)c1ccc(-c2ccc([C@H]3[C@@H](CO)N4CCCCN(CC5CC5)C[C@H]34)cc2)cc1`: the inhibition is 108% (active).

`C[C@@H]1CN([C@@H](C)CO)S(=O)(=O)c2ccc(C#CCN(C)C)cc2O[C@@H]1CN(C)CC1CC1`: the inhibition was -40.3%.

Regarding `C/C=C/c1ccc([C@@H]2[C@@H](CN(C)C(C)=O)N(C(=O)C3CC3)[C@H]2CO)cc1`, the inhibition is -20.4%.

In the case of `CC(C)NC(=O)Nc1ccc2c(c1)C(=O)N(C)[C@H]1CC[C@H](CC(=O)NCC3CCCCC3)O[C@@H]1CO2`, the inhibition was 22.4%.

`COc1ccc(NC(=O)N[C@H]2CC[C@@H](CCNC(=O)c3cc(Cl)cc(Cl)c3)O[C@H]2CO)cc1`: the inhibition is -22.3%.
